Shown are actives, neighbours in structure and some others; about 0.85% of the full set was active somewhere.
TDP1 block: TDP1 (human) enzyme inhibition. 350,000 compounds, 0.28% hits. AID 485290. Potency, µM (top dose mostly 130 µM), for the others: top-dose activity change, negative = inhibition, most hits filed as inhibitors. Q9NUW8. recombinant TDP1, AlphaScreen DNA substrate cleavage; further: nearly all actives have a fitted effect of over 40% in size
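Here, a 5' biotin and 3' phosphotyrosine-FITC DNA oligonucleotide reports Tdp1 activity: intact substrate bridges AlphaScreen beads, while cleavage leaves a 3' phosphate and drops signal. All incubations at room temperature.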
GLS inhibitor: inhibitors of human glutaminase (GLS) | O94925 | GLS enzymatic activity, qHTS titration | Potency, µM (doses to about 45.5 µM), for inactives: at the highest dose activity change, negative = inhibition, usual class: inhibitors | 410,000 compounds, 0.21% hits | AID 624170
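Coupled fluorescence readout: glutamate oxidase/HRP/Amplex Red detect glutamate formed by hKGA from L-glutamine (1 mM solution added). Buffer 45 mM KH2PO4 pH 8.2, 0.02% Tween-20; reads at t0 and 30 min RT.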
APEX1 inh: APE1 (human) endonuclease inhibition; Potency, µM (titrated, usually from 65.8 µM), for the others: at the highest dose activity change, negative = inhibition, hits mostly inhibitors; recombinant APE1, TAMRA/BHQ-2 abasic DNA cleavage fluorescence; P27695; AID 2517; 350,000 compounds, 0.35% hits;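 further: plate controls were vehicle for no effect and reference inhibitor for full effect; nearly all actives have a fitted effect of over 55% in size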
Target sequence (P27695 whole entry, looked up): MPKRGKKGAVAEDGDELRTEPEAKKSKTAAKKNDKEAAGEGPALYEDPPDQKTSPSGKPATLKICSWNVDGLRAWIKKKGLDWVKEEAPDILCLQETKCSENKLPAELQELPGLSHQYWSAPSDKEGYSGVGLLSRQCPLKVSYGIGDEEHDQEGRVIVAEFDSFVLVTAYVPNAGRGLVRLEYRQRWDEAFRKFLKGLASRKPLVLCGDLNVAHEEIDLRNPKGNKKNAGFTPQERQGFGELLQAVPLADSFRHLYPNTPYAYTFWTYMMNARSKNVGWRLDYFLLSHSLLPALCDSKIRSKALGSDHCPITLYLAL
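Activity was derived from the fluorescence gain between first and third kinetic reads (60 s intervals, ex 525/em 598 nm) after 50 nM THF-abasic TAMRA/BHQ-2 duplex was added to 0.75 nM APE1 preincubated 15 min with compound.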
BLM helicase inh: inhibitors of human Bloom syndrome helicase BLM. P54132. recombinant BLM DNA unwinding, fluorescence dequenching. Potency, µM (series often up to 56.1 µM), for inactives: at the top dose activity change, negative = inhibition, usual class: inhibitors. 350,000 compounds, 0.2% hits;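 further: plate controls were vehicle for no effect and no enzyme for full effect; nearly all actives have a fitted effect of over 35% in size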
RECQ1 inh: blocks DNA unwinding by human RECQ1; 240,000 compounds, 0.54% hits; RECQ1 DNA unwinding, red fluorescence kinetic read; Potency, µM (series often up to 57.3 µM), without a hit: top-dose activity, negative = inhibition, most hits filed as inhibitors; P46063;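 further: plate controls were vehicle for no effect and no enzyme for full effect; nearly all actives have a fitted effect of over 30% in size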
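RECQ1T1 50 nM; forked duplex (20 bp + 30-nt ss tails) 200 nM, ATP 2 mM final; pH 8.0, 2 mM MgCl2, 2.5 ug/ml poly(dI-dC); 15 min compound preincubation; discontinuous kinetic read over 2 h at RT.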
PGK inhibitor: T. brucei PGK inhibition. Potency, µM (doses to about 57.5 µM), for the others: at the top dose activity change, negative = inhibition, usual class: inhibitors. 380,000 compounds, 0.043% hits. PGK/GAPDH coupled, Kinase-Glo luminescence, 60 min; further: nearly all actives have a fitted effect of over 60% in size
Target sequence (P07378 whole entry, looked up): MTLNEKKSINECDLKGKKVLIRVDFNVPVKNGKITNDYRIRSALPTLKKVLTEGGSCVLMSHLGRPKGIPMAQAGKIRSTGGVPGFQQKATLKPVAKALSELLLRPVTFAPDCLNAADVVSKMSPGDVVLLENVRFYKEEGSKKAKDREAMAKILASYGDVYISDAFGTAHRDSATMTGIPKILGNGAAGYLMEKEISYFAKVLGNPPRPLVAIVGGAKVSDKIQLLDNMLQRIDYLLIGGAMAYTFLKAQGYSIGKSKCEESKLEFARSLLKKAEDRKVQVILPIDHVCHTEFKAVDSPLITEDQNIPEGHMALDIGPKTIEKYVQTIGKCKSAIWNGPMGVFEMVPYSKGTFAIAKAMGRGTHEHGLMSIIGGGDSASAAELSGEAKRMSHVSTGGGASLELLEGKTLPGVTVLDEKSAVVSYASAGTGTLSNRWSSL
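Luminescent ATP detection (Kinase-Glo Plus) follows a 60-minute room-temperature incubation, with wells lacking PGK as controls. Buffer: 100 mM TEA (pH 7.6), 5 mM MgCl2, 0.01% Tween-20. Coupling enzyme GAPDH (100 nM final) supplies unstable 1,3-BPG in-well.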
Active calls of the source: *; i = inactive; ? = inconclusive; · = no result shown; ! = not confirmed by another sample; [ ] = dose if it differs, or a comment. The call rests on the fitted dose curve; in most records, active means well fitted curve in the direction sought with a large enough effect; inconclusive means small, poorly fitted or top-dose-only effect, or another doubt; inactive means no such curve, though single readings can be large; an effect the other way counts as inactive or inconclusive. Unless noted, on the % scale 0 is the no-effect control and ±100 the full control effect; potency means the concentration at half of the fitted maximal effect.

SMILES | TDP1 block | GLS inhibitor | APEX1 inh | BLM helicase inh | RECQ1 inh | PGK inhibitor
COc1ccc(-c2ccc3c(c2)S(=O)(=O)c2cccc(C(=O)NC4CC4)c2C3=O)cc1OC | -10% | -16% | 5% | · | · | -8%
CCc1ccc[n+](-c2[nH]c(=O)sc2/C=N/N=C(\[O-])c2cccnc2)c1 | -1% | 12% | 33% | -2% | · | -10%
COc1ccc2ccccc2c1/C=N/N1C(=O)CSC1=S | 3% | ? | -6% | -13% | 28µM* | 1%
COC(=O)[C@H](CC(C)C)NC(=O)c1ccc(NC[C@@H](N)CS)cc1-c1cccc2ccccc12 | 28% | · | 0% | -5% | -16% | ·
O=C1COc2cc(S(=O)(=O)NCc3ccco3)c(Cl)cc2N1 | 56µM* | ? | -20% | -12% | · | ·
CC1(C)C(/C=C/C=C/C=C/C=C2\N(CCCCS(=O)(=O)O)c3ccc4ccccc4c3C2(C)C)=[N+](CCCCS(=O)(=O)[O-])c2ccc3ccccc3c21 | · | 6.3µM* | · | ? | · | ?
O=S(=O)(c1ccc2c(c1)OCCO2)N1CCN(S(=O)(=O)c2ccc3nc(Cl)c(Cl)nc3c2)CC1 | -14% | · | · | · | · | ·
COc1cc(/C=C/C(=O)OCC(=O)Nc2ccc(C)cc2[N+](=O)[O-])ccc1O | 5% | 5.6µM* | 2% | -11% | i | -9%
Nc1ccc(S(=O)(=O)N2CCN(S(=O)(=O)c3ccc4c(c3)OCCO4)CC2)cc1 | 0% | · | · | · | · | ·
COc1cccc(C(=O)NC2CC3CCCC(C2)N3CC(=O)Nc2ccccc2)c1 (configuration not stated) | · | 6.3µM* | ? | -14% | 0% | -19%
NC(C(=O)O)c1cc(O)cc(O)c1 (configuration not stated) | -9% | · | ? | · | ? | ·
COc1cc(/C=N/NC(=S)NCCN2CCOCC2)cc(OC)c1O | -3% | 4µM* | 1% | -6% | 1% | -5%
O=c1nc2n(c3ccccc13)Cc1ccccc1-2 | 0% | · | -5% | 5% | -2% | ·
Cc1ccccc1-c1nc(NCCN2CCOCC2)c2ccccc2n1 | 7.9µM* | · | 4% | -2% | -4% | ·
COc1ccc(C#Cc2c(C=O)n(C)c3ccccc23)cc1 | · | 2% | 22% | · | · | -3%
COc1cc(NS(=O)(=O)c2ccc(N)cc2)nc(C)n1 | · | -2% | · | · | · | ·
Oc1ccc(N=Nc2c(O)ccc3ccccc23)cc1 | 10% | 10% | -12% | -22% | 35µM* | ·
Cc1ccc2ccc3cccc4ccc1c2c34 | 56µM* | 0% | -6% | · | -7% | i
CC(C)(C)OC(=O)C[C@@H]1C/C=C\C[C@H](CC(=O)NCCO)C(=O)N2CCC[C@H]2COC1=O | -14% | 6% | 6.7µM* | · | · | ?
CC(=O)Nc1ccc2c(=O)n(-c3ccccc3)sc2c1 | · | 6.3µM* | · | · | · | -6%
Cc1ccc(S(=O)(=O)N2CCN(c3nc(C#N)nc4ccccc34)CC2)cc1 | -1% | · | · | · | · | ·
Cc1ccccc1N(C)C1=N[S+](=O)([O-])c2ccccc21 | 1% | · | · | · | · | ·
CC(O)CNc1nc2c(c(=O)n(Cc3ccc(Cl)c(Cl)c3)c(=O)n2C)n1C (configuration not stated) | 8% | -14% | 22% | -1% | 3% | 1%
COc1cccc(/C=N/Nc2ccc(C(=O)O)cc2)c1O | -7% | -10% | -6% | -4% | i | 0%
O=S(=O)(Nc1cc(O)cc2cccnc12)c1ccc(Cl)s1 | 23% | · | 1% | ? | -8% | ·
SMILES | TDP1 block | GLS inhibitor | APEX1 inh | BLM helicase inh | RECQ1 inh | PGK inhibitor
CCOc1ccc(N=C(C)Nc2ccc(OCC)cc2)cc1 | · | 11% | · | · | · | ·
NS(=O)(=O)c1ccc(N2C(=O)C3CC=CCC3C2=O)cc1 (configuration not stated) | 56µM* | -5% | ? | -1% | i | ?
O=C(Nc1cccnc1)c1cnn2c1NC(=C1CC1)C=C2C(F)F | · | · | 41% | · | · | ·
Cc1cc(-c2ccc(N=Nc3ccc4c(S(=O)(=O)O)cc(S(=O)(=O)O)c(N)c4c3O)c(C)c2)ccc1N=Nc1ccc2c(S(=O)(=O)O)cc(S(=O)(=O)O)c(N)c2c1O | 24%[56.1 µM] | 14µM*! | 2.5µM* | 11µM*! | 8.9µM* | ·
COc1cc(C)cc(C(=O)O)c1C1=C(O)c2cccc(O)c2C(=O)C1=O | · | ? | 35µM* | -11% | ? | -26%
Cc1ccc(-c2ccc(CCC(=O)O)n2C(C)C)cc1 | 4% | 17% | -2% | 4% | -8% | 0%
CCc1ccc(C(C)NC(=O)C2CCCO2)cc1 (configuration not stated) | 3% | 0% | 7% | -7% | · | 4%
CS(=O)(=O)C1=NSC2=NC(=O)/C(=C\c3cccn3-c3ccccc3Cl)C(=N)N21 | 2% | -15% | -8% | -29% | 25µM* | -16%
C=NC(C(=O)NC1C(=O)N2C1SC(C)(C)C2C(=O)O)c1ccccc1 (configuration not stated) | 3% | 28µM* | · | 5% | i | ·
O=C(/C=C/c1ccc(O)c(O)c1)c1ccccc1O | 4% | 5.6µM* | -9% | -6% | -12% | -5%
Cc1c(N)nc([C@@H](CC(N)=O)NC[C@H](N)C(N)=O)nc1C(=O)N[C@H](C(=O)N[C@@H](C)[C@@H](O)[C@@H](C)C(=O)N[C@H](C(=O)NCCc1nc(-c2nc(C(=O)NCCCN[C@H](C)c3ccccc3)cs2)cs1)[C@H](C)O)[C@@H](O[C@H]1O[C@@H](CO)[C@H](O)[C@@H](O)[C@H]1O[C@H]1O[C@@H](CO)[C@@H](O)[C@H](OC(N)=O)[C@H]1O)c1cnc[nH]1 | · | -1% | · | · | · | ·
Cc1ccc(S(=O)(=O)C(CNC(=O)COc2ccccc2)c2cccs2)cc1 (configuration not stated) | ? | ? | · | 2% | · | 10µM*
N#Cc1c(-c2ccc(OCCOCCOCCNC(=O)CCCC[C@@H]3SC[C@@H]4NC(=O)N[C@@H]43)cc2)no[n+]1[O-] | · | · | -6% | · | · | ·
COC(=O)CSc1nc2c(c(-c3ccco3)c1C#N)CCCC2 | · | -13% | -8% | -28% | 35µM* | 2%
Cc1ccc(NC(=O)CN2C(=O)N/C(=C/c3cc(C)n(-c4cccc(C(=O)O)c4)c3C)C2=O)cc1 | · | ? | 11µM* | -6% | ? | ?
CC(C)(C)[C@H]1COC(=O)[C@H](NC(=O)OCC2c3ccccc3-c3ccccc32)C/C=C\C[C@@H](CC(=O)N[C@@H](CO)Cc2ccccc2)C(=O)N1 | -5% | 10% | 24µM* | · | · | -11%
CC(C)=CCC/C(C)=C/CC/C(C)=C/CCC(=O)OC/C=C(\C)CCC=C(C)C | · | 0% | · | · | · | ·

Source: PubChem BioAssay
